In PubChem BioAssay (NCI):
The panel holds about 83,000 compounds, 20% with a hit somewhere; the sample as a whole holds those more often.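 The endpoint reported here, percent growth, reads 100 for growth as untreated, 0 for no net growth and -100 for all cells dead.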 Unmarked numbers belong to inactive results. The source made the active and inactive calls. How the source made its calls: active means growth percent below 10; inactive means the rest.

Assays:
Assay in all cases: NCI-60 one-dose screen, 48 h (100 = growth as untreated, 0 = no growth, -100 = all killed)
Conditions in all cases: 10 µM unless noted
RPMI-8226 leukemia = test system: RPMI-8226 leukemia
OVCAR-8 ovarian = test system: OVCAR-8 ovarian
OVCAR-5 ovarian = test system: OVCAR-5 ovarian
OVCAR-4 ovarian = test system: OVCAR-4 ovarian
SK-OV-3 ovarian = test system: SK-OV-3 ovarian
IGROV1 ovarian = test system: IGROV1 ovarian
OVCAR-3 ovarian = test system: OVCAR-3 ovarian
HS 578T breast = test system: HS 578T breast
NCI/ADR-RES ovarian = test system: NCI/ADR-RES ovarian

SMILES | growth (RPMI-8226 leukemia) | growth (OVCAR-8 ovarian) | growth (OVCAR-5 ovarian) | growth (OVCAR-4 ovarian) | growth (SK-OV-3 ovarian) | growth (IGROV1 ovarian) | growth (OVCAR-3 ovarian) | growth (HS 578T breast) | growth (NCI/ADR-RES ovarian)
CCCSc1nc2ccc(C)cc2cc1/C=[N+](\[O-])c1ccccc1 | 17.1% | 12.4% | 74.3% | 55% | 75.1% | 44.4% | -12% (active) | 48.6% | 7.89% (active)
COc1ccc2c(c1)c(-c1ccc(-c3cn(C)c4ccc(OC)cc34)o1)cn2C | 25.5% | 39.4% | 36.8% | -42.3% (active) | 93.4% | 70.2% | 23.2% | -31.2% (active) | 38.7%
CCOc1c(B(O)O)cccc1-c1nc2ccc3[nH]ncc3c2c2c1CCCC2 | 39.5% | 65% | 74.7% | 93.3% | 72% | 77.6% | 113% | – | 62.7%
COc1cc(C(=O)/C=C/c2c(Cl)nc3sccn23)cc(OC)c1OC | 40.8% | 85.9% | 92.6% | 90.6% | 83.3% | 79.8% | 64.5% | 61% | 81.4%
CCN(CC)S(=O)(=O)c1ccc(NC(=O)CSc2nnc(C)n2-c2ccccc2)cc1 | 103% | 102% | 95.4% | 102% | 105% | -1.42% (active) | 116% | 95.5% | 99.2%
COc1cc(C(=O)/C=C/c2ccc(OCCCCCC[P+](c3ccccc3)(c3ccccc3)c3ccccc3)cc2)cc(OC)c1OC | 0.339% (active) | -45.5% (active) | -13% (active) | 10.1% | -35.9% (active) | -60.2% (active) | -48% (active) | – | 74.4%
COc1ccc(/C=N/Nc2cc(=O)[nH]c3ccc(Cl)cc23)cc1 | 36.6% | 69.1% | 95.1% | 43.1% | 95.2% | 75.7% | 11.8% | 91.7% | 78%
COc1ccc(-c2cnc3ccccc3n2)cc1 | 97.2% | 99.7% | 92.6% | 94.2% | 98.5% | 94.9% | 103% | – | 102%
Cn1cc(C(=O)c2nc(-c3cn(C)c4ccc(F)cc34)no2)c2cc(F)ccc21 | 91.1% | 95.5% | 85.9% | 90.8% | 81% | 77.8% | 98.4% | 87% | 102%
COc1cc(Nc2nc(NCCN)nc3cc[nH]c(=O)c23)cc(OC)c1 | 80% | 76.3% | 67.9% | 80.7% | 51.4% | 57.8% | 109% | 82.5% | 98.6%
CCN1C(=O)N(CC)C2Nn3c(s/c(=C4\C(=O)N(CCC(C)C)c5ccccc54)c3=O)=NC21 (stereo not drawn) | 73.7% | 86% | 102% | 63.5% | 98.7% | 63.8% | 75.8% | 81.4% | 57.8%
C=C1CC[C@H](C(C)C)[C@@H]2[C@H]1[C@H]1CC(=C)[C@@H](O)CC[C@@](C)(O)[C@@H]2O1 | 93.3% | 99.4% | 79.5% | 98.5% | 109% | 107% | 101% | – | 85.9%
COc1c(C2CC(=O)Nc3c2c(C)nn3-c2nc3ccccc3[nH]2)cc2c(c1OC)OCO2 (stereo not drawn) | 53.6% | 52% | 105% | 83.2% | 42% | 48.8% | 36.1% | – | 39.8%
COc1ccc(-c2nn(C(=O)c3cc(OC)c(OC)c(OC)c3)c3cc(N)ccc23)cc1 | 21.7% | 15.9% | 39.2% | 58.1% | 31.5% | 23.9% | 0.527% (active) | – | 15.6%
CNCCCC12CCC(c3ccccc31)c1ccccc12 | 91% | 99.7% | 90.2% | 86.8% | 85.2% | 82.7% | 107% | 87.3% | 89.5%
COc1cccc(OC)c1C(=O)N[C@@H]1C(=O)N2[C@@H]1SC(C)(C)[C@@H]2C(=O)O | 102% | 107% | 110% | 104% | 99.5% | 99.6% | 119% | 114% | 101%
Cc1cc(=O)oc2cc(OC(=O)CN3CCN(C)CC3)ccc12 | 103% | 103% | 101% | 96.6% | 107% | 115% | 105% | – | 105%
CCOC(=O)Nc1ccc(C(=O)/C=C/c2ccccc2)cc1 | 18.9% | 92.3% | 102% | 103% | 110% | -22.8% (active) | 86.8% | 93.6% | 89%
Nc1nc(Cl)cc(=O)n1Cc1ccccc1 | 100% | 92.1% | 91% | 97.1% | 103% | 115% | 103% | 135% | 91.9%
CNc1nc2c(s1)C(c1cc(F)ccc1F)CC(=O)N2 (stereo not drawn) | 87.3% | 91.3% | 89.7% | 83.2% | 71.9% | 73.7% | 55.6% | 70% | 71.7%
O=C(Cc1ccc(F)c(Cl)c1)Nc1cc(C2(C(F)(F)F)CC2)nn1Cc1ccccc1 | 75.8% | 25.3% | 91.4% | 75% | -13.1% (active) | 62.2% | 63.4% | – | 56.9%
O=C(/C=C/c1sc(Cl)nc1Cl)c1ccc(Br)cc1 | 30.9% | 90% | 95.3% | 108% | 105% | 68.5% | 40% | 93.5% | 104%
Cc1nc2cnc(N)c(C#Cc3cncc(C(=O)Nc4ccc(CN5CCN(C)CC5)c(C(F)(F)F)c4)c3)c2nc1C | -23% (active) | 10.4% | 8.89% (active) | -10.9% (active) | 8.06% (active) | -10.4% (active) | 8.72% (active) | – | 36.1%
CCc1ccc2nc(NC(=O)Cc3csc(NC(=O)c4ccco4)n3)sc2c1 | 55.8% | 43.3% | 83.1% | 43.1% | 65.1% | -9.65% (active) | 64.1% | – | 77.5%
O=C(O)C(c1ccccc1)N1C(=O)CSC1=S (stereo not drawn) | 114% | 101% | 101% | 109% | 101% | 107% | 106% | 100% | 106%
O=C(Nn1c(NCC(=O)N2c3ccccc3Sc3ccccc32)nnc1-c1ccc(O)cc1)c1ccccc1 | 101% | 104% | 90.4% | 105% | 101% | 102% | 114% | 108% | 93.7%
Cc1ncc(C(=O)Nc2ccc(CN3CCN(C)CC3)c(C(F)(F)F)c2)cc1C#Cc1ccc(N)nc1 | 1.1% (active) | 19.8% | 10.4% | 12% | 16.7% | -25% (active) | 18.6% | – | 9.79% (active)
c1cc(-c2nnc(SSc3ncnc4nc[nH]c34)o2)ccn1 | 16.1% | 20.4% | 39.7% | 63.3% | 32.8% | 48.2% | 31.1% | 66% | 27.3%
CC(=O)CC(c1ccccc1)c1c(C)[nH]c2ccccc12 (stereo not drawn) | 94.4% | 97.4% | 94.2% | 100% | 104% | 91.5% | 95.9% | – | 93.6%
CCN1C(=O)N(CC)C2Nn3c(s/c(=C4\C(=O)N(CC(C)C)c5ccccc54)c3=O)=NC21 (stereo not drawn) | 50.6% | 44.7% | 52.5% | 56.5% | 56.2% | 47.9% | 21.5% | 40.5% | 11.3%
